The supplement of paper PMC9588786
Structures can show the parent of a compound that is named as a salt. ± gives the standard deviation of the averaged measurements.

Test system: HT-1080
Test: relative cell viability with RSL3 co-treatment (fraction of control); higher = stronger protection from RSL3-induced ferroptosis (higher viability)
Conditions: 10 µM
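Also: viability read as CCK-8 absorbance at 450 nm in cells co-exposed to the GPX4 inhibitor RSL3, relative to a 0.01% DMSO vehicle control.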

Row | SMILES | relative cell viability
1 | Cc1ccc(NC(=O)c2ccc(CN3CCN(C)CC3)cc2)cc1Nc1nc(-c2cccnc2)cs1 [Masitinib (AB1010)] | 0.67 ± 0.12
2 | COc1cc2c(Oc3ccc(NC(=O)C4(C(=O)Nc5ccc(F)cc5)CC4)cc3F)ccnc2cc1OCCCN1CCOCC1 | 0.287 ± 0.064
3 | Cc1ccc(-n2nc(C(C)(C)C)cc2NC(=O)Nc2ccc(OCCN3CCOCC3)c3ccccc23)cc1 [Doramapimod (BIRB 796)] | 0.57 ± 0.03
4 | C=CC(=O)Nc1ccc2ncnc(Nc3cccc(Br)c3)c2c1 | 0.593 ± 0.055
5 | O=C(Nc1cccnc1)c1cc(-c2ccnc(F)c2)ccc1OCc1ccccc1 | 0.627 ± 0.06
6 | CCOc1cc(N2CCC(O)CC2)ccc1Nc1ncc2c(n1)N(C)c1ccccc1C(=O)N2C | 0.793 ± 0.015
7 | COc1cc2c(Oc3ccc4[nH]c(C)cc4c3F)ncnc2cc1OCCCN1CCCC1 [Cediranib (AZD2171)] | 0.283 ± 0.023
8 | Cc1nc(N)sc1-c1ccnc(Nc2ccc(N3CCOCC3)cc2)n1 | 0.6 ± 0.095
9 | O=c1cc(N2CCOCC2)oc2c(-c3ccccc3)cccc12 | 0.76 ± 0.16
10 | CCNc1nc(Nc2cc(F)c(C(=O)N3CCOCC3)cc2OC)ncc1C(F)(F)F | 0.69 ± 0.089
11 | COCCOc1ccc2c(c1)ncn2-c1ccc2cccc(N3CCC(N)CC3)c2n1 | 0.82 ± 0.056
12 | COc1cc2nccc(Oc3ccc(NC(=O)C4(C(=O)Nc5ccc(F)cc5)CC4)cc3)c2cc1OC | 0.7 ± 0.21
13 | C[C@@H](NC(=O)c1ncnc(N)c1Cl)c1ncc(C(=O)Nc2cc(C(F)(F)F)c(Cl)cn2)s1 | 0.6467 ± 0.0058
14 | N#CC(=C(/N)Sc1ccccc1N)/C(C#N)=C(\N)Sc1ccccc1N | 0.84 ± 0.017
15 | CCc1cccc(CC)c1NC(=O)N1Cc2[nH]nc(NC(=O)c3ccc(N4CCN(C)CC4)cc3)c2C1 | 0.53 ± 0.087
16 | CC(=O)Nc1nc(C)c(-c2ccc(Cl)c(S(=O)(=O)NCCO)c2)s1 | 0.603 ± 0.057
17 | C#Cc1cccc(Nc2ncnc3cc(OC)c(OCCCCCCC(=O)NO)cc23)c1 | 0.793 ± 0.046

Row | SMILES | relative cell viability
18 | CNc1nc(Nc2cnn([C@H]3CCN(C4COC4)C[C@@H]3F)c2Cl)ncc1C(F)(F)F | 0.617 ± 0.032
19 | Oc1cccc(-c2nc(N3CCOCC3)c3oc4ncccc4c3n2)c1 | 0.75 ± 0.044
20 | CO[C@H]1C[C@@H]2CC[C@@H](C)[C@@](O)(O2)C(=O)C(=O)N2CCCC[C@H]2C(=O)O[C@H]([C@H](C)C[C@@H]2CC[C@H](n3cnnn3)[C@H](OC)C2)CC(=O)[C@H](C)/C=C(\C)[C@@H](O)[C@@H](OC)C(=O)[C@H](C)C[C@H](C)/C=C/C=C/C=C/1C [Zotarolimus(ABT-578)] | 0.607 ± 0.16
21 | c1cncc(CN2CCC(n3ncc4c(N5CCOCC5)nc(-c5ccc6[nH]ccc6c5)nc43)CC2)c1 | 0.347 ± 0.13
22 | O=C(c1ccc(/C=C/c2n[nH]c3ccccc23)cc1)N1CCNCC1 | 0.773 ± 0.076
23 | N#CC[C@H](C1CCCC1)n1cc(-c2ncnc3[nH]ccc23)cn1 | 0.897 ± 0.083
24 | CC(C)n1nc(-c2cc3cc(O)ccc3[nH]2)c2c(N)ncnc21 [Torkinib (PP242)] | 0.833 ± 0.12
25 | CO[C@H]1C[C@@H]2CC[C@@H](C)[C@@](O)(O2)C(=O)C(=O)N2CCCC[C@H]2C(=O)O[C@H]([C@H](C)C[C@@H]2CC[C@@H](OC(=O)C(C)(CO)CO)[C@H](OC)C2)CC(=O)[C@H](C)/C=C(\C)[C@@H](O)[C@@H](OC)C(=O)[C@H](C)C[C@H](C)/C=C/C=C/C=C/1C | 0.367 ± 0.11
26 | CNC(=O)c1cc(Oc2ccc(NC(=O)Nc3ccc(Cl)c(C(F)(F)F)c3)cc2)ccn1 [Sorafenib Tosylate] | 0.317 ± 0.04
27 | COc1ccc(-c2nc(N3CCOCC3)c3sc(CN(C)c4ncc(C(=O)NO)cn4)cc3n2)cn1 | 0.577 ± 0.15
28 | COc1cc(F)c(F)c(Nc2ccc(I)cc2F)c1NS(=O)(=O)C1(C[C@H](O)CO)CC1 [Refametinib (RDEA119, Bay 86-9766)] | 0.92 ± 0.01
29 | O=C(NC(NC(=S)Nc1ccc(F)c([N+](=O)[O-])c1)C(Cl)(Cl)Cl)C(c1ccccc1)c1ccccc1 (centres undefined) | 0.62 ± 0.095
30 | Nc1cccc(-c2cc3c(Oc4cccc(O)c4)ncnc3[nH]2)c1 | 0.483 ± 0.046
31 | Nc1cc(C(F)(F)F)c(-c2cc(N3CCOCC3)nc(N3CCOCC3)n2)cn1 [Buparlisib (BKM120, NVP-BKM120)] | 0.643 ± 0.031
32 | C#Cc1cccc(Nc2ncnc3cc4c(cc23)OCCOCCOCCO4)c1 [Icotinib] | 0.64 ± 0.075
33 | OC(c1cc(-c2ccc(Cl)cc2)nc2ccccc12)C1CCCCN1 (centres undefined) [Vacquinol-1] | 0.0533 ± 0.035
34 | O=C1NCCc2[nH]c(-c3ccncc3)cc21 | 0.69 ± 0.04
